This is an account of results in PubChem BioAssay AID602399 (Sanford-Burnham Center for Chemical Genomics, 2012).

Hit rate of the full screen: of about 360,000 compounds, about 2,800 (0.78%) were called active. What follows is part of a selection rich in actives, with near analogues and random picks from the rest. A number with no mark means an inactive call. Rule as the data show it: active = inhibition above about 26%; inactive = the rest.

In the experiment the test system is Nicotinate-nucleotide adenylyltransferase NadD (Staphylococcus aureus N315). Description: S. aureus NadD enzyme activity blockers – biochemical, colorimetric, uHTS, primary screen (AID 602399). The note with it: purified NadD enzyme, colorimetric absorbance read-out; at 20 µM; active compounds read high.
One may read the inhibition as the drop in the measured response relative to a control, in per cent. In the case of `N#C/C(C(=O)N1CCOCC1)=C1/SC(Cc2ccc(F)cc2)C(=O)N1c1ccccc1` (stereo not given), the inhibition was 5.64%.
`Cc1[nH]c(N)nc(=S)c1CCCNc1ccccc1`: the inhibition was 4.24%.
Turning to `C#CCOCCOCCOCCNc1nc(N2CCN(C(=O)CCCCCCCCCCNC(=O)Cn3cc(CCCCCN)nn3)CC2)nc(N2CCN(C(=O)CCCCCCCCCCNC(=O)[C@H](CO)n3cc(CCCSC)nn3)CC2)n1`, the inhibition is 46.8% (active).
With `CCOC(=O)c1cccc(NC(=O)CCc2nnc3ccc(N4CCOCC4)nn23)c1`, the inhibition is -5.9%.
Turning to `CCOC(OCC)c1ccc(/C=C\c2nccc(N)n2)cc1`, the inhibition was -3.79%.
On to `CN1CCN(CC#CCC2(O)c3ccccc3-c3ccccc32)CC1`, for which the inhibition was -2.12%.
In the case of `COc1ccc(CN2CCn3ncc(C(=O)Nc4ccc(Cl)cc4Cl)c3C2=O)cc1`, the inhibition is -3.68%.
As to `CC(C)Oc1ccc(/C=C(\NC(=O)/C=C/c2ccco2)C(=O)NCCc2nc3ccccc3[nH]2)cc1`, the inhibition was 40.3% (active).
With `CCCn1c(C)cc(-c2csc(NC(=O)CCc3nc4ccccc4c(=O)[nH]3)n2)c1C`, the inhibition was 47.6% (active).
Take `COc1c(F)c(F)c(-c2csc(N)n2)c(F)c1F`: the inhibition was -5.11%.
Consider `Cc1cc(Cl)ccc1NNC(=O)c1snnc1C`, for which the inhibition is 1.86%.
As to `O=C(O)CCN(Cc1ccccc1)S(=O)(=O)c1c(Cl)cccc1Cl`, the inhibition was -4.97%.
As for `Cc1ccc(Cc2nnc(SCC(=O)Nc3ccccc3C)[nH]c2=O)cc1`, the inhibition was 2.18%.
Turning to `CCOc1ccc(C(=O)Nc2cccc(SC)c2)cc1`, the inhibition was -7.85%.
On to `CCOc1ccc(CCN2C(=O)C(=O)N([C@@H](CC(C)C)CN3CCC[C@H]3CN3C(=O)C(=O)NC[C@@H]3Cc3ccccc3)C[C@@H]2CC(C)C)cc1`, for which the inhibition is 28.4%.
With `O=C(CSc1nc2ccc(Nc3nc(N4CCOCC4)nc(N4CCOCC4)n3)cc2s1)NCc1ccco1`, the inhibition was 8.01%.
Turning to `COc1ccc(-n2c(SCC(=O)Nc3sc4c(c3C#N)CCCC4)nnc2-c2ccc(O)cc2)cc1`, the inhibition is 33.1% (active).
Regarding `CCOc1ccc(S(=O)(=O)N(CC(=O)NCC(F)(F)F)Cc2ccco2)cc1`, the inhibition was -2.92%.
With `CCOC(=O)CC1COCCN1C(=O)c1cc(COc2ccc(F)c(F)c2)on1` (stereo not given) the figure was -4.39%.
On to `O=C1Nc2ccc(Br)cc2/C1=N/N=C/C1=C(N2CCOCC2)C(=C\c2ccccc2)/CC1`, for which the inhibition is 30.5% (active).
Take `O=C(NC(Nc1nc2ccc([N+](=O)[O-])cc2s1)(C(F)(F)F)C(F)(F)F)c1ccccc1`: the inhibition was -2.21%.
For the compound `C=C1c2cccc(OC)c2O[C@H](C(=O)OCC)[C@@H]1CCCCCC`, the inhibition is 52.4% (active).
With `CCOc1ccc2nc(N3CCCN(C(=O)Nc4ccccc4C)CC3)c(C#N)cc2c1`, the inhibition was 36.8% (active).
On to `Nc1cccnc1Sc1ccccc1`, for which the inhibition is -5.1%.
Consider `COC(=O)c1sccc1NC(=O)CSc1ccccc1NS(=O)(=O)c1cc(Cl)ccc1Cl`, for which the inhibition is 8.33%.
With `CCOC(=O)N1CCC(Nc2c(NCCN3CCN(c4cccc(Cl)c4)CC3)c(=O)c2=O)CC1` the figure was -3.05%; with `COc1ccccc1C(=O)N/C(=C/c1ccco1)C(=O)Nc1ccc(C(=O)O)cc1`, 1.58%; with `COC(=O)c1ccc(COc2ccc(/C=C/C(=O)c3ccc(OC)c(CSCC(=O)O)c3)cc2OC)cc1`, 20.9%.
For `C[C@H]1CN([C@@H](C)CO)C(=O)c2cc(-c3ccccc3F)cnc2O[C@H]1CN(C)C(=O)C1CCOCC1` the value was -1.92%; for `C/C=C/C=C/C(=O)O`, 2.73%; for `CC(Oc1cccc(Cl)c1)C(=O)NC1CC(C)(C)NC(C)(C)C1` (stereo not given), -1.75%.
For the compound `CC(C#N)(NC(=O)CN1CCN(S(=O)(=O)c2cc(C(F)(F)F)ccc2Cl)CC1)C1CC1` (stereo not given), the inhibition is -1.47%.
Regarding `Cc1ccc(C(=O)N/N=C\c2cc(Br)c(Br)o2)cn1`, the inhibition is -3.68%.
As to `Cc1noc(C)c1NC(=O)Nc1cccc2c1O[C@H](CN(C)C(=O)Nc1ccccc1)[C@@H](C)CN([C@H](C)CO)C2=O`, the inhibition was -4.23%.
For `COc1ccc(C2=NN(C(=O)CSc3nc(=O)n4ccc(C)cc4n3)C(c3ccc(C)cc3)C2)cc1` (stereo not given) the value was 36.1% (active); for `COC(=O)c1ccc2nc(-c3cccc(Br)c3)c(Cc3ccc(OC)cc3C)n2c1`, 20.8%.
For `Cc1ccc(-n2c(=O)cc(N3CCN(Cc4ccccc4)CC3)[nH]c2=O)cc1` the value was 4.3%; for `CCc1ccc(-n2c(=S)sc3c(=O)n(-c4ccccc4OC)c(=S)[nH]c32)cc1`, 26.4% (active).
For `O=C(NCc1cccnc1)c1cnc2ccccc2n1`, the inhibition was 1.99%.
As for `CCOc1ccc(CN2CCNC(=O)C2CC(=O)NCCCC2CCCC2)cc1` (stereo not given), the inhibition is 8.04%.
For the compound `Cc1ccc(C(=O)Oc2coc(CSc3nnc(NC(=O)c4cccs4)s3)cc2=O)cc1C`, the inhibition was 58.4% (active).
Consider `CCCn1c(C2CCCN2c2nc(-c3ccc(C)cc3)cs2)nc2cc(Cl)c(N3CCCCC3)cc21` (stereo not given), for which the inhibition was 7.02%.
As for `CCOc1ccc(C(=O)NC2CCN(C(=O)Nc3ccccc3OC)CC2)cc1`, the inhibition was 2.23%.
With `Cc1ccc2nc(-c3ccco3)c(Cc3cccc(Cl)c3)n2c1` the figure was 2.81%; with `Oc1ccccc1C1=NN(c2ccccc2)C(c2ccccc2)C1` (stereo not given), -11.2%; with `C#CCOCCOCCOCCNc1nc(N2CCN(C(=O)C([C@@H](C)O)n3cc([C@@H](N)CCCCN)nn3)CC2)nc(N2CCN(C(=O)[C@H](CCCCN)n3cc(CN)nn3)CC2)n1` (stereo not given in full), -6.21%.
For `COc1cc(/C=C(\C#N)C(=O)Nc2ccc3ccccc3c2)c([N+](=O)[O-])cc1OC`, the inhibition is 5.18%.
With `O=[N+]([O-])c1cc(S(=O)(=O)Nc2cccc(Cl)c2)ccc1N=Nc1c(O)[nH]c2ccccc12` the figure was 61% (active); with `Cc1cccc(C(=O)Nc2ccc(C(=O)/C=C/c3cccs3)cc2)c1`, 18.5%.
Take `CC(C)(C)C(=O)CCN1C(=O)C2(OCCO2)c2ccccc21`: the inhibition is -0.902%.
For `Cc1ccc(C(=O)NNC(=O)CSc2nnc3ccccn23)cc1` the value was -1.33%; for `Cn1ncc([N+](=O)[O-])c1C(=O)Nc1cc(Cl)ccc1Cl`, -3.19%; for `COc1ccc(Cc2nnc(NC(=O)Cc3cccs3)s2)cc1`, 32.5% (active).
As for `CN(C)S(=O)(=O)c1ccc(N/C=C(\[N+](=O)[O-])S(=O)(=O)c2ccccc2)cc1`, the inhibition was -3.76%.
On to `COc1ccc(CCNC(=O)/C(C#N)=C2\N=C(NC(=O)c3cccs3)c3ccccc32)cc1`, for which the inhibition was 2.29%.
